D1 ag = agonists of human D1 dopamine receptor; P21728; HEK293 T-REx D1 cells, calcium flux, agonist mode; activation, % at 2 µM; 360,000 tested, 1% active; note: 0% is about no effect
Target sequence (P21728 whole entry, looked up): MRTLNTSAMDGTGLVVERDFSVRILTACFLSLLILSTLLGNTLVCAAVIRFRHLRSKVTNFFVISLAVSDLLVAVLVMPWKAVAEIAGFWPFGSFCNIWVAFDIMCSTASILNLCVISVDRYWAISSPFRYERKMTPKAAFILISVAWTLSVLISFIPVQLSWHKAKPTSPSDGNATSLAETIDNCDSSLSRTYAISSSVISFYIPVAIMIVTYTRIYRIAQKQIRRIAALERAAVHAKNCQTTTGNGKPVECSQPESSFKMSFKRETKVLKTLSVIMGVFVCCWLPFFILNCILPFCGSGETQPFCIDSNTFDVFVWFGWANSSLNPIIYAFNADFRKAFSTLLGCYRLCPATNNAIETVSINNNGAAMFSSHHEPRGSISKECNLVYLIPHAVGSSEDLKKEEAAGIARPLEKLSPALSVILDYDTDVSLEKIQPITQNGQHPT
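Tetracycline-induced HEK293 TREx D1 cells, force-coupled to calcium signalling, were dye-loaded with a no-wash calcium kit. Compound was pin-added after a 10 s baseline. Fluorescence was read kinetically at 1 cycle/s for 180 s, with calcium rises flagged as agonism.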
D1 antag = blocks dopamine activation of the human D1 receptor. 360,000 tested, 3.2% active. activity change, negative = inhibition, % at 10 µM. AID 504652. HEK293 TREx D1 cells, calcium flux, dopamine EC80; hits give low values. P21728; in the data active = activity change below about -30%; note: % is set by controls: 0 for no effect and ±100 for the full control effect
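Tetracycline-induced HEK293 T-REx cells with force-coupled D1 receptor were loaded with a no-wash calcium dye. Compound was added after a 10 s baseline and read kinetically for 180 s; EC80 dopamine was then added and calcium flux followed another 180 s.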
TRHR enhancer = allosterically enhances the human TRH receptor; P34981; TRHR cells, fluo-8 calcium fluorescence, EC20 TRH enhancement; enhancement, % at 2 µM; 360,000 tested, 0.66% active; AID 493056; in the data active = enhancement above about 30%; note: 0% is about no effect
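Enhancer read-out: after compound pinning and an initial kinetic agonist-mode read, an EC20 of TRH (10 nM final) was injected and fluo-8 calcium signal (Ex 480/Em 530) followed at 1 s/cycle for 100 cycles in TRHR-expressing cells.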
TRHR agonist = agonists of human TRH receptor. 360,000 tested, 0.18% active. activation, % at 2 µM. TRHR cells, calcium flux fluo-8, FDSS agonist mode. P34981; note: 0% is about no effect
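Fluo-8-loaded TRHR cells; 10 s baseline, compound added, kinetic Ca2+ fluorescence read 1/s, agonist mode.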
D1 potentiator = potentiators of human D1 dopamine receptor; P21728; 360,000 tested, 0.036% active; AID 504651; HEK293 TREx D1 cells, calcium flux, dopamine EC20 potentiation; potentiation, % at 10 µM; in the data active = potentiation above about 30%; note: 0% is about no effect
* marks the source's active call; other numbers are inactive results; / = no result given; ! = a repeat was not active. Most compounds without a hit are left out; they make up all but 4.7% or so of the library. Cut-off read from the data, not from the text of the source, unless noted: active = activation above about 30%; inactive = the rest.

SMILES	D1 ag	D1 antag	TRHR enhancer	TRHR agonist	D1 potentiator
CCN(CC)S(=O)(=O)c1cc(NC(=O)NCCCl)ccc1C	2	-3	-1	-1	4
CCCC(C(=O)NC1CCCC1)N(Cc1cccs1)C(=O)c1snc(C(N)=O)c1N (stereo not given)	2	-36*	7	0	-5
Cc1nc2ccccc2c(N)c1C(=O)/C=C/c1ccccc1	25	-32*	-7	1	-6
Cc1c(N=C2Nc3cccc4cccc2c34)c(=O)n(-c2ccccc2)n1C	36*	-8	6	10	-6
CCOC(=O)C(CC)Sc1ncnc2c1c(-c1ccccc1)cn2-c1ccc(OC)cc1 (stereo not given)	4	-7	-9	1	1
Cc1nn(-c2ccccc2)c2c1cc1c(=O)[nH]c(=O)nc-1n2-c1cccc(Cl)c1	0	-4	-5	2	0
CCc1ccc2ncc(S(=O)(=O)c3ccc(C)c(C)c3)c(N3CCCC3)c2c1	4	-7	-14	0	-2
Cc1ccc(C(=O)NC2CC3CCCC(C2)N3Cc2ccccc2)cc1 (stereo not given)	-1	-84*	10	-1	-9
O=C(/C=C/c1ccnc2ccccc12)c1cccs1	0	2	-2	0	6
S=C(NCC1CCCO1)N1CCN(c2nc(-c3ccc(Cl)cc3)cs2)CC1 (stereo not given)	1	-30*	-2	0	-1
O=C(NCCN1CCN(c2ccccc2Cl)CC1)Nc1ccccc1	-1	-8	-2	0	-7
COc1ccc(NC(=O)/C(C#N)=C/c2c(C)nn(-c3ccc(F)cc3)c2Cl)cc1Cl	4	-19	0	0	-2
Cc1ccc(NC(=O)c2ccc(CNS(=O)(=O)c3ccc4c(c3)C(C)(C)C(=O)N4C)cc2)cc1F	7	-5	28	1	-7
O=C(OCC#CCSc1nnc(-c2cccc3ccccc23)o1)c1ccco1	32*!	3	8	-1	5
CCOC(=O)c1ccc(NC(=S)N(CCCN2CCN(C)CC2)Cc2cccs2)cc1	9	2	-2	1	-6
O=[N+]([O-])c1cc(S(=O)(=O)Nc2cccc(C(F)(F)F)c2)ccc1-n1nnc2ccccc21	15	-15	-4	0	-7
CCSc1nnc(NC(=O)NCC(F)(F)F)s1	1	-6	34*	0	-4
CCCCn1c(=N)n(CC(=O)c2ccc(Br)s2)c2ccccc21	44*	20	3	2	-3
CS(=O)(=O)Nc1cccc(-c2cc(F)c(S(=O)(=O)N3CCN(S(=O)(=O)c4ccc5c(c4)OCCO5)CC3)cc2F)c1	2	-17	2	0	4
O=C(CNc1ccccc1Cl)Nc1cc(S(=O)(=O)N2CCOCC2)ccc1Cl	2	-33*	-4	1	1
CC1CCCCN1C(=O)c1ccc(OC2CCN(S(=O)(=O)N(C)C)CC2)cc1 (stereo not given)	11	-24	-3	1	0
CC(=O)Nc1nc2n(n1)C(c1ccc(F)cc1)C=C(c1ccccc1)N2 (stereo not given)	10	-4	12	0	3
Cc1ccc(-c2cn3nc(N4CCCC(C(=O)Nc5ccc(F)cc5)C4)sc3n2)cc1 (stereo not given)	-2	-4	5	1	0
CCOc1ccccc1CNC(=O)c1ccc2c(c1)nc1n2CCCCC1	-1	-12	-3	-1	3
CCN(C(=O)CSc1nc2ccccc2n1CC(=O)NCc1ccc(OC)cc1)c1ccccc1	35*	-2	-1	-1	3
SMILES	D1 ag	D1 antag	TRHR enhancer	TRHR agonist	D1 potentiator
CN1CCN(Cc2ccc(Sc3ccc(Cl)cc3)c([N+](=O)[O-])c2)CC1	79*	-22	4	-2	0
COC(=O)c1ccc(C)c(NC(=O)CCSc2ccc(C)cc2)c1	3	-18	34*	0	-11
O=[N+]([O-])c1ccc(OCCCCCN2CCOCC2)cc1	7	-22	-3	0	-4
CC1CCN(S(=O)(=O)c2ccc3c(c2)N(CC(=O)Nc2ccc(F)c(Cl)c2)C(=O)CO3)CC1	3	17	-5	1	-2
Cn1c(=O)n(C/C=C/c2ccccc2)c(=O)c2c1nc1n2CCN1c1ccccc1	4	-12	-1	0	8
CC1=NN(c2ccccc2)C(=O)/C1=C\c1ccc(Br)s1	2	5	9	0	4
NC(=O)C1CCN(c2nc(-c3cc4ccccc4o3)cs2)CC1	23	-33*	4	-1	-6
COc1ccc(S(=O)(=O)N(CC(=O)NCCSc2ccccc2)c2ccc(C)cc2)cc1	32*	3	-3	3	-2
COc1ccccc1NC(=O)Cn1nc2c3cc(F)ccc3n(Cc3cccc(C)c3)cc-2c1=O	2	-5	-7	0	5
Cc1ccc(NC2(c3ccccc3)C(=O)c3ccccc3C2=O)cc1F	2	-5	-4	0	-2
CSc1ccc(CCNC(=O)c2ccc(-c3nc(COc4ccccc4)c(C)o3)cc2)cc1	0	-63*	3	0	0
O=C(NC1=NCCS1)c1cccc(S(=O)(=O)N2CCc3ccccc32)c1	7	-1	-10	0	2
COc1ccc(CN(C)c2ccc(-c3nc(C)no3)cc2[N+](=O)[O-])cc1	6	-25	-1	0	-1
Cc1ccc(OCC(=O)Nc2ccc([N+](=O)[O-])cc2)cc1	7	-39*	-3	-1	-4
Cc1ccc(C)c(CN2C(=O)c3ccccc3S(=O)c3ccc(C(=O)N4CCN(c5cccc(Cl)c5)CC4)cc32)c1 (stereo not given)	7	5	5	2	-3
COc1cc(OC)c(OC)cc1CNC1CCCCCC1	5	21	-1	-2	-5
CCOCC(=O)Nc1nnc(C2CCCCC2)s1	-2	-36*	2	0	-7
Cc1cc(C)cc(C(=O)OCC(=O)N2CCCC2)c1	-1	3	-7	1	4
COc1ccc(OC)c(/C=C2/Sc3ccccc3C2=O)c1	312*	-2	3	66*	8
CCOC(=O)c1c(S(=O)(=O)NCC(=O)Nc2cccc(SC)c2)c(C)n(C)c1C	1	-6	-8	-1	-1
COc1cccc(NC(=O)c2oc3ccccc3c2NC(=O)Cc2cccc(C)c2)c1	24	-1	0	1	-2
CCOc1ccc(CN2CCC(C(=O)Nc3cccc(-c4ccn[nH]4)c3)CC2)cc1Cl	17	-53*	1	2	-9
Cc1cc(N2CCCCC2)nc(N)n1	19	5	-5	42*	-1
O=C(Nc1ccc(Br)cn1)c1ccc(COc2c(F)c(F)cc(F)c2F)o1	32*	-6	10	1	/

Source: PubChem (National Center for Advancing Translational Sciences (NCATS))
